697 NFkB inh – lowers PMA/ionomycin-induced NF-kB signal in 697 B cells; 697 B-cell NF-kB luciferase reporter, 16 h; AID 435022; 330,000 tested, 0.33% active; inhibition, % at 4 µM; in the data active = inhibition above about 35%
Shn3 inh set2 – reduces Shn3 3'UTR luciferase signal in osteoblasts; Clone20 osteoblast Shn3 3'UTR firefly luciferase, 24 h; inhibition, % at 12.5 µM; 360,000 tested, 0.52% active; AID 588674;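 active = mean inhibition of at least 75% with every replicate also reaching 75%; inconclusive = mean inhibition at least 75% but some replicate below; inactive = mean inhibition below 75%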;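 also: 0% = median of neutral control wells and 100% = pilot-screen positive control compound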
Calb FLC – affects C. albicans growth with fluconazole; C. albicans CaCi-2 (fluconazole-resistant clinical isolate) + fluconazole, Alamar Blue growth, 48 h; growth inhibition, % (test concentration not listed); 300,000 tested, 0.57% active; AID 1979;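 active = growth inhibition above about 58% in most replicates, limit read from the data, passing the limit was not always enough; inconclusive = exactly half the replicates above a set limit; inactive = most replicates below a set limit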;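 also: all wells also contain fluconazole at 8 µg/ml as a sub-toxic cotreatment; 0% = median of DMSO wells and 100% = median of geldanamycin control wells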
Beta cell apopt – beta cell apoptosis inhibition | 300,000 tested, 0.8% active | INS-1E cytokine-induced death, ATP luminescence, 48 h; percent of positive-control rescue, neutral wells zero | protection from apoptosis, % (concentration not given with the values);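 active = Every replicate reaches about 75%, or at least half do and their mean reaches it too, limit read from the data; inconclusive = At least half of replicates reach the limit but their mean does not; inactive = Under half of replicates reach the limit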;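 also: 0% = cytokine-treated negative control wells and 100% = positive control rescue; higher means more ATP so stronger rescue from cytokine killing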
Jurkat NFkB inh – inhibitors of the PMA/ionomycin-induced NF-kB reporter in Jurkat cells; PMA/ionomycin-induced NF-kB luciferase reporter, luminescence; inhibition, % at 4 µM; 330,000 tested, 0.53% active; AID 435003; in the data active = inhibition above about 50%
* hit, by the source's call. Shown are actives, neighbours in structure and some others; about 2% of the full set was active somewhere.

`CC(C)C(=O)NC(c1ccco1)c1ccc2cccnc2c1O` (configuration not stated) gave 697 NFkB inh -7, Shn3 inh set2 81, Calb FLC 98*, Beta cell apopt 117* and Jurkat NFkB inh 33.
Screening Cc1sc2cc3c(c(C(=O)c4ccccc4)[n+]2c1C)-c1cccc2cccc-3c12 returned Calb FLC 57 and Beta cell apopt 100*.
Screening O=C(CSc1ccc(-c2ccccn2)nn1)c1ccccc1 returned 697 NFkB inh -35, Shn3 inh set2 -48, Calb FLC 45, Beta cell apopt -1 and Jurkat NFkB inh -15.
CCn1cc(C(=O)OCC(=O)Nc2cccc(Cl)c2Cl)c(=O)c2ccc(C)nc21 was read as 697 NFkB inh 3, Shn3 inh set2 4, Calb FLC 106*, Beta cell apopt -1 and Jurkat NFkB inh -3.
For COc1cccc(/C=C2/SC(=S)N(CC(=O)NNC(=O)c3ccccc3O)C2=O)c1 the results were 697 NFkB inh -2, Shn3 inh set2 -2, Calb FLC -24, Beta cell apopt -1 and Jurkat NFkB inh -15.
Screening COC(=O)[C@H](CC(C)C)N(Cc1ccccc1)S(=O)(=O)N(Cc1ccccc1)[C@@H](CC(C)C)C(=O)OC returned 697 NFkB inh 11, Shn3 inh set2 50, Beta cell apopt 121* and Jurkat NFkB inh 4.
For O=C(O)c1ccc(-c2nc(-c3ccc(Cl)cc3Cl)cs2)cc1 the results were 697 NFkB inh -162, Shn3 inh set2 -84, Calb FLC 44, Beta cell apopt -7 and Jurkat NFkB inh -27.
CC(=O)Oc1c(I)cc(I)cc1C(=O)Nc1ccc(Cl)cc1 was read as 697 NFkB inh -39, Shn3 inh set2 4, Calb FLC 8, Beta cell apopt 106* and Jurkat NFkB inh -5.
Screening O=C(CSC(=S)N1CCOCC1)Nc1nc(=O)c2ccccc2s1 returned 697 NFkB inh -7, Calb FLC 52*, Beta cell apopt 3 and Jurkat NFkB inh -3.
O=C(Nc1cccnc1)C12CC3CC(CC(C3)C1)C2 was read as 697 NFkB inh 3, Shn3 inh set2 -3, Calb FLC -4, Beta cell apopt -3 and Jurkat NFkB inh -8.
N=c1n(Cc2ccc(Cl)cc2)c2ccccc2n1CC(O)COc1ccccc1 (configuration not stated) was read as 697 NFkB inh -13, Shn3 inh set2 86*, Calb FLC 30, Beta cell apopt 8 and Jurkat NFkB inh 19.
`Oc1ccc(Cl)c2cccnc12` gave Shn3 inh set2 30.
For Cc1ccc(OCC(O)Cn2c(=N)n(Cc3ccccc3)c3ccccc32)cc1 (configuration not stated) the results were 697 NFkB inh -46, Shn3 inh set2 81*, Calb FLC -32, Beta cell apopt 49 and Jurkat NFkB inh 11.
For CCCCn1c(N)c(N(CC(C)C)C(=O)c2ccc(-c3ccc(Cl)cc3)o2)c(=O)[nH]c1=O the results were 697 NFkB inh -8, Shn3 inh set2 21, Beta cell apopt 17 and Jurkat NFkB inh 2.
Screening O=C(NCCNC(=O)Oc1cccc2ccccc12)Oc1cccc2ccccc12 returned Shn3 inh set2 90*.
`O=C(OCC1OC(n2cc(Br)c(=O)[nH]c2=O)C(Br)C1O)c1ccccc1` (configuration not stated) gave 697 NFkB inh 6, Shn3 inh set2 5, Calb FLC 5, Beta cell apopt -15 and Jurkat NFkB inh -3.
For CN(CCCNC(=O)CCCOc1cc(=O)n(C)c2ccccc12)Cc1ccccc1 the results were 697 NFkB inh 19, Shn3 inh set2 -18, Calb FLC 116*, Beta cell apopt -5 and Jurkat NFkB inh 4.
Screening Cc1ccc2nc(C3CCCCC3)c(Cc3ccccc3)n2c1 returned Shn3 inh set2 8.
Screening O=C(N/N=C/c1sc(N2CCOCC2)nc1-c1ccccc1)c1cccc(S(=O)(=O)N2CCOCC2)c1 returned 697 NFkB inh -4, Shn3 inh set2 84, Calb FLC 98*, Beta cell apopt 113* and Jurkat NFkB inh 11.
`O=C(NNC(=O)c1cc2ccccc2cc1O)Nc1ccc(Br)cc1` gave 697 NFkB inh 19, Shn3 inh set2 2, Calb FLC 6, Beta cell apopt 4 and Jurkat NFkB inh 17.
Screening C[C@H]1CC[C@H]2C(=O)N3[C@H](c4ccccc4Br)[C@@H](C)CC[C@H]3C(=O)N2[C@@H]1c1ccccc1Br returned 697 NFkB inh -1, Calb FLC -18, Beta cell apopt 110* and Jurkat NFkB inh 11.
Screening COc1ccc(-c2cc(C(=O)OCC(=O)c3ccc(C)c([N+](=O)[O-])c3)c3ccccc3n2)cc1 returned 697 NFkB inh -4, Shn3 inh set2 -40, Calb FLC 3, Beta cell apopt -3 and Jurkat NFkB inh 2.
CCOC(=O)N1CCC(NC(=O)c2cc3c(-c4ccccc4F)nn(C)c3s2)CC1 was read as 697 NFkB inh 4, Shn3 inh set2 44, Calb FLC 2, Beta cell apopt 0 and Jurkat NFkB inh -8.
`COc1ccccc1NS(=O)(=O)c1cc(NC(=O)c2ccc(Cl)nc2)ccc1Cl` gave 697 NFkB inh -71, Shn3 inh set2 87*, Calb FLC 23, Beta cell apopt 7 and Jurkat NFkB inh 24.
`CC12C=CC(=O)C=C1CCC1C2C(=O)CC2(C)C1CCC2(O)C(=O)CO` (configuration not stated) gave Shn3 inh set2 -1.
For Cc1cc2c(=Cc3ccc(N(C)C)cc3)c3ccccc3n2[n+]1C the results were Shn3 inh set2 78.
Screening N#CC1=C(N)N2C(=C(C#N)C1c1cccc(Br)c1)Nc1ccccc12 (configuration not stated) returned 697 NFkB inh 17, Shn3 inh set2 88*, Calb FLC -8, Beta cell apopt 100* and Jurkat NFkB inh 7.
`Cc1ccc(C)c(-n2ccnc2SCC(=O)c2c(N)n(C3CC3)c(=O)[nH]c2=O)c1` gave 697 NFkB inh 5, Shn3 inh set2 11, Beta cell apopt -1 and Jurkat NFkB inh 3.
Screening NC(=O)N/N=C/c1ccccc1OCc1cccc2ccccc12 returned 697 NFkB inh 7, Shn3 inh set2 -8, Calb FLC 53, Beta cell apopt 2 and Jurkat NFkB inh 12.
For CC1=NN(c2nc(N)nc(/C(C#N)=C/c3ccc([N+](=O)[O-])o3)n2)C(C)(C)C1 the results were Shn3 inh set2 98*.
CCOc1ccc(NC(=O)CN(C)C(=O)c2sc3ccccc3c2Cl)cc1OCC was read as 697 NFkB inh 17, Shn3 inh set2 14, Calb FLC 11, Beta cell apopt 6 and Jurkat NFkB inh -7.
Screening CS(=O)(=O)c1sc(C#N)c2c1C(=O)CC(c1ccccc1)C2 (configuration not stated) returned 697 NFkB inh 1, Shn3 inh set2 46, Calb FLC 0, Beta cell apopt 39* and Jurkat NFkB inh 21.

Screens deposited in PubChem by several laboratories.
